According to PubChem BioAssay (Tox21):
Results filed as inconclusive are left out. Active and inactive are the calls of the source. Unless noted, the call rests on the fitted dose curve; in most records, active means well fitted curve in the direction sought with a large enough effect in the repeat runs; inconclusive means weak or mixed curves; inactive means no such curve, though single readings can be large; an effect the other way counts as inactive or inconclusive.

Tests used:
[1] = A CellTox Green Cytotoxicity Assay to monitor cytotoxicity in HepG2 cells - 0 hour (AID 1224882); further: nearly all actives have a fitted effect of over 35% in size
How it was run: (§1)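 Using 1536-well format, dye-containing HepG2 suspension was seeded, allowed 5 h at 37 C/5% CO2, dosed by pintool with compounds, positive and negative controls, and imaged for fluorescence across 40 h.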

[2] = A CellTox Green Cytotoxicity Assay to monitor cytotoxicity in HepG2 cells - 32 hour (AID 1224883); further: nearly all actives have a fitted effect of over 50% in size
How it was run: as §1

[3] = A CellTox Green Cytotoxicity Assay to monitor cytotoxicity in HEK293 cells - 8 hour (AID 1224884); further: nearly all actives have a fitted effect of over 35% in size
How it was run: (§2)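 Fluorescence intensity, read at 0, 8, 16, 24, 32 and 40 h of compound treatment, reflected dye binding to DNA of dead HEK293 cells; compounds (23 nL, DMSO) were added 5 h after plating cells with reagent.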

[4] = qHTS RealTime-Glo MT Cell Viability Assay in HepG2 cells - 16 hour (AID 1224885); further: nearly all actives have a fitted effect of over 50% in size
How it was run: (§3)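 qHTS, HepG2, 600 cells/well, RealTime-Glo (NanoLuc + prosubstrate) added with cells; 5 h preincubation; DMSO compound addition; 37 C; luminescence at 0/8/16/24/32/40 h.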

[5] = qHTS RealTime-Glo MT Cell Viability Assay in HEK293 cells - 24 hour (AID 1224886); further: top concentration of the series differs between compounds; nearly all actives have a fitted effect of over 50% in size
How it was run: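 Assay medium contained NanoLuc luciferase plus cell-permeant prosubstrate, added with HEK293 cells at 600 cells/well. After 5 h at 37 C/5% CO2 compounds were added; plates stayed at 37 C for 40 h with serial luminescence reads.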

[6] = qHTS RealTime-Glo MT Cell Viability Assay in HEK293 cells - 8 hour (AID 1224887); further: top concentration of the series differs between compounds; nearly all actives have a fitted effect of over 50% in size
How it was run: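 Viable HEK293 cells reduce a cell-permeant prosubstrate; the product diffuses out and is consumed by NanoLuc in the medium to give light. Compounds went in after a 5 h incubation and plates were read over the treatment course.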

[7] = A CellTox Green Cytotoxicity Assay to monitor cytotoxicity in HEK293 cells - 16 hour (AID 1224888); further: nearly all actives have a fitted effect of over 35% in size
How it was run: as §2

[8] = qHTS RealTime-Glo MT Cell Viability Assay in HepG2 cells - 0 hour (AID 1224889); further: nearly all actives have a fitted effect of over 50% in size
How it was run: as §3

[9] = A CellTox Green Cytotoxicity Assay to monitor cytotoxicity in HepG2 cells - 8 hour (AID 1224890); further: nearly all actives have a fitted effect of over 45% in size
How it was run: as §1

[10] = qHTS assay to identify small molecule antagonists of the estrogen receptor alpha (ER-alpha) signaling pathway using the BG1 cell line in the presence of 0.1 nM 17-beta-estradiol - cell viability counter screen (AID 1259241); further: nearly all actives have a fitted effect of over 40% in size
How it was run: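 Cells were plated and left 24 hr, compounds in DMSO were pinned in, 17beta-estradiol was added to 0.1 nM final, and after 22 hr CellTiter-Fluor reagent was added for 30 min before fluorescence was read.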

[11] = qHTS assay to identify small molecule antagonists of the androgen receptor (AR) signaling pathway using the MDA cell line in the presence of 0.5 nM R1881 - cell viability counter screen (AID 1259242); further: nearly all actives have a fitted effect of over 45% in size
How it was run: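 Viability of MDA-kb2 cells was multiplexed with the luciferase AR readout; after 16 hr with compounds and R1881 at 0.5 nM final, CellTiter-Fluor fluorescence was recorded.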

[12] = target: Estrogen receptor (Homo sapiens) (UniProt P03372); assay: qHTS assay to identify small molecule antagonists of the estrogen receptor alpha (ER-alpha) signaling pathway using the BG1 cell line in the presence of 0.1 nM 17-beta-estradiol (AID 1259244); further: nearly all actives have a fitted effect of over 50% in size
Chain of Estrogen receptor (Homo sapiens) (P03372 whole entry, looked up): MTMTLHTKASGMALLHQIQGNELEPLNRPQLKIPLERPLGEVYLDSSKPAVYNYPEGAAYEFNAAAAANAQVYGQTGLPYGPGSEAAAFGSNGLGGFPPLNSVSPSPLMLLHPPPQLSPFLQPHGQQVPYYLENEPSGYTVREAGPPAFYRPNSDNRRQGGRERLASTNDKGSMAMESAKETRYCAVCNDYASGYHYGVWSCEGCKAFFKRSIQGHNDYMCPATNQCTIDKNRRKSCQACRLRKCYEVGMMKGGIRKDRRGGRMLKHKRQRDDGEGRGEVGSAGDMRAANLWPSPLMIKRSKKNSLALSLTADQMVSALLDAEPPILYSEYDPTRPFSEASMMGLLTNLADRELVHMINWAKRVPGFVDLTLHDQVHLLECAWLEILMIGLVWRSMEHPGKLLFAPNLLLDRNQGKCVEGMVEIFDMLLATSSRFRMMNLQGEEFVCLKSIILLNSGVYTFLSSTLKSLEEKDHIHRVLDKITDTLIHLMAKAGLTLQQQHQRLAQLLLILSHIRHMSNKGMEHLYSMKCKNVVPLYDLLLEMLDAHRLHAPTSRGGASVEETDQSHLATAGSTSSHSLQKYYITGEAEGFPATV
How it was run: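 Estradiol at 0.1 nM (final) stimulates the endogenous ER-alpha of VM7Luc4E2 cells carrying an ERE-driven luciferase; compounds are co-incubated 22 h at 37C and luciferase output quantified by luminescence.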

[13] = qHTS assay to identify small molecule HDAC inhibitors (AID 1259364); further: potency means the concentration at half of the fitted maximal effect;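 further: wild-type HCT-116 cells with endogenous class I/II HDAC activity; nearly all actives have a fitted effect of over 45% in size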; on activity change, negative = inhibition: top concentration of the series differs between compounds
How it was run: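 Read-out: luminescence of HDAC-Glo I/II reagent, 30 min RT, reflecting class I/II deacetylase activity in whole HCT-116 cells pre-exposed 2 h to DMSO-dissolved compounds.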

[14] = qHTS assay to identify small molecule HDAC inhibitors - cell viability counter screen (AID 1259365)
How it was run: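 Counter screen in wild-type HCT-116 cells: compounds dissolved in DMSO are pin-transferred onto overnight-plated cells and left 2hr at 37C. ATP-based CellTiter-Glo luminescence then measures viable cells.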

[15] = qHTS assay to identify small molecule agonists of the sonic hedgehog signaling (Shh) pathway - cell viability counter screen (AID 1259366); further: nearly all actives have a fitted effect of over 50% in size
How it was run: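 Cells are plated at 2,000 per well and left 4hr at 37C, 5% CO2 before compound addition. After 23hr of treatment, CellTiter-Fluor reagent is added for 1hr at 37C and fluorescence is measured.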

[16] = qHTS assay to identify small molecule antagonists of the sonic hedgehog signaling (Shh) pathway - cell viability counter screen (AID 1259367); further: nearly all actives have a fitted effect of over 55% in size
How it was run: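 Using CellTiter-Fluor, viability of Gli1-Luc reporter 3T3 cells is read by fluorescence in the wells used for the Shh luciferase assay. Treatment lasts 23 hr with conditioned medium, then reagent 1 hr at 37C.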

[17] = qHTS assay to identify small molecule antagonists of the sonic hedgehog signaling (Shh) pathway (AID 1259369; calls by dose curve; further: nearly all actives have a fitted effect of over 45% in size)
How it was run: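 For antagonist detection, the reporter line received test compounds together with conditioned medium, incubated 24hr at 37 C, 5% CO2, then luminescence was recorded following 30min room-temperature luciferase reagent incubation.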

[18] = qHTS assay to identify small molecule phospholipidosis (PLD) inducers (AID 1259344; active means well fitted curve in the direction sought with a large enough effect; an effect the other way counts as inactive or inconclusive)
How it was run: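 Fluorescent phospholipid staining (LipidTOX Red) measured by automated microscopy in fixed HepG2 cells after 24 h treatment; nuclei counterstained with Hoechst 33342; amiodarone as reference inducer.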

[19] = qHTS assay to identify small molecule agonists of the sonic hedgehog signaling (Shh) pathway (AID 1259368; calls by dose curve;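 further: NIH/3T3-derived 3T3Gli1-Luc cells carrying a stable Gli1-driven firefly luciferase reporter; series mostly up to about 92 µM; nearly all actives have a fitted effect of over 15% in size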)
How it was run: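 A Gli1 transcriptional response element controlled firefly luciferase in 3T3Gli1-Luc cells. Compounds and a positive control were added 4 hr after plating, and cells were incubated a further 24 hr at 37 C before luminescence detection.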

[20] = target: Androgen receptor (Homo sapiens) (UniProt P10275); assay: qHTS assay to identify small molecule antagonists of the androgen receptor (AR) signaling pathway using the MDA cell line in the presence of 0.5 nM R1881 (AID 1259243); further: nearly all actives have a fitted effect of over 50% in size
Chain of Androgen receptor (Homo sapiens) (P10275 whole entry, looked up): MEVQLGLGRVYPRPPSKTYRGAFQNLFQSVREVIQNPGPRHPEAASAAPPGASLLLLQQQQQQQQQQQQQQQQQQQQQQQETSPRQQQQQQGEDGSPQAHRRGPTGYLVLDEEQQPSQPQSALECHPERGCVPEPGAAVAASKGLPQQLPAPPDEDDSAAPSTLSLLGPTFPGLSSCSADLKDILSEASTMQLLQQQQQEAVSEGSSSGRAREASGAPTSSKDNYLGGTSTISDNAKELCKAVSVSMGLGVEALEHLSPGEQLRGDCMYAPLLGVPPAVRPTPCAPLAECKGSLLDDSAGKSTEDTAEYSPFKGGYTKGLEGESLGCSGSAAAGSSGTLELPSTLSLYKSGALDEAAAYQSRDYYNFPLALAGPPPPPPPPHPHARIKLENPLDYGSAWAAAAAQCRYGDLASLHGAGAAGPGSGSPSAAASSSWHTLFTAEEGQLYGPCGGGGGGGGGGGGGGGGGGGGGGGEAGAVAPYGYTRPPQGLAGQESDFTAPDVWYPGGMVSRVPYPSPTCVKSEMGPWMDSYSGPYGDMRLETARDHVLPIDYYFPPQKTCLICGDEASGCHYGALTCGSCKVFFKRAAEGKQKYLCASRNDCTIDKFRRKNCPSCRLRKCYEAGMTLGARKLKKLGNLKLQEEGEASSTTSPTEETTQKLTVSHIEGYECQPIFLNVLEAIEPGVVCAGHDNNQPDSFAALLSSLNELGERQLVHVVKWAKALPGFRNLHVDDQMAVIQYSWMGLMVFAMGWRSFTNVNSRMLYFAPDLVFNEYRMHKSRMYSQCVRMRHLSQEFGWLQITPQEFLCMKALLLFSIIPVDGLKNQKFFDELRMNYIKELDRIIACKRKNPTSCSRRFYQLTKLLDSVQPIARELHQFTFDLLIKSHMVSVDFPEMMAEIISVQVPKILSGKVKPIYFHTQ
How it was run: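 Reporter cells cultured without CO2 receive test chemicals, then 0.5 nM R1881 final; after 16 hr at 37C, ONE-Glo is added and light output recorded.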
On the % scale 0 is the no-effect control and ±100 the full control effect.

CC(CCl)OC(C)CCl (stereo not drawn)
inactive: Potency [1] | Potency [2] | Potency [3] | outcome [4] | Potency [5] | Potency [6] | Potency [7] | Potency [8] | Potency [9] | Potency [10] | Potency [11] | Potency [12] | Potency [13] | outcome [14] | Potency [15] | Potency [16] | Potency [17]

CC(Cc1ccccc1)(NC(=O)CN)c1ccccc1 (stereo not drawn)
inactive: Potency [1] | Potency [2] | Potency [3] | outcome [4] | Potency [5] | Potency [6] | Potency [7] | Potency [8] | Potency [9] | Potency [10] | Potency [11] | Potency [12] | Potency [18] | Potency [13] | Potency [15] | Potency [16] | Potency [19]

CCCCCCCCCCCCCCCCCCCl
inactive: cytotoxicity [1] 0.682% [at 6.97 µM] | cytotoxicity increase [2] -12.9% [at 6.97 µM] | cytotoxicity increase [3] 13.7% [at 6.97 µM] | activity change, negative = cytotoxic [4] -0.256% [at 6.97 µM] | activity change, negative = cytotoxicity [5] 2.37% [at 6.97 µM] | activity change, negative = cytotoxicity [6] 0.0634% [at 6.97 µM] | activity change [7] 11.7% [at 6.97 µM, stronger effect = higher value] | activity change, negative = cytotoxicity [8] 4.46% [at 6.97 µM] | cytotoxicity increase [9] 0.0897% [at 6.97 µM] | activity change, negative = cytotoxicity [10] 5.01% [at 8.39 µM] | viability change, negative = cytotoxic [11] 5.37% [at 8.39 µM] | activity change, negative = inhibition [12] -0.369% [at 8.39 µM] | activity change, negative = inhibition [13] 2.06% [at 8.39 µM] | activity change, negative = cytotoxicity [14] 1.46% [at 8.39 µM] | viability change, negative = cytotoxic [15] 3.36% [at 8.39 µM] | viability change, negative = cytotoxic [16] 0.635% [at 8.39 µM] | activity change [19] 0.949% [at 8.39 µM, stronger effect = higher value] | activity change, negative = inhibition [17] -7.01% [at 8.39 µM]

O=C(O)c1cccnc1Nc1cccc(C(F)(F)F)c1
inactive: Potency [1] | Potency [2] | Potency [3] | outcome [4] | Potency [5] | Potency [6] | Potency [7] | Potency [8] | Potency [9] | Potency [10] | Potency [11] | Potency [12] | Potency [18] | outcome [14] | Potency [15] | Potency [16] | Potency [17]

CC(CC(C#N)(c1ccccc1)C(C)C)N(C)C (stereo not drawn)
inactive: Potency [1] | Potency [2] | Potency [3] | outcome [4] | Potency [5] | Potency [6] | Potency [7] | Potency [8] | Potency [9] | Potency [10] | Potency [11] | Potency [12] | Potency [13] | outcome [14] | Potency [15] | Potency [16] | Potency [19] | Potency [17]

CCCCCCCCCCCCCCCCC(=O)O
inactive: Potency [1] | Potency [2] | Potency [3] | outcome [4] | Potency [5] | Potency [6] | Potency [7] | Potency [8] | Potency [9] | Potency [10] | Potency [11] | Potency [20] | Potency [13] | outcome [14] | Potency [15] | Potency [16] | Potency [17]

Cc1cc(N)n(-c2ccccc2)n1
inactive: Potency [1] | Potency [2] | Potency [3] | outcome [4] | Potency [5] | Potency [6] | Potency [7] | Potency [8] | Potency [9] | Potency [10] | Potency [11] | Potency [12] | outcome [14] | Potency [15] | Potency [16] | Potency [19] | Potency [17]
active: Potency [13] 27.3 µM

CCCCCCCCCCCCN1CCOCC1
inactive: Potency [1] | Potency [2] | Potency [3] | outcome [4] | Potency [5] | Potency [6] | Potency [7] | Potency [8] | Potency [9] | Potency [10] | Potency [11] | Potency [12] | Potency [13] | outcome [14] | Potency [15] | Potency [16] | Potency [19]

CC(C)(C(=O)O)c1ccc(C(O)CCCN2CCC(C(O)(c3ccccc3)c3ccccc3)CC2)cc1 (stereo not drawn)
inactive: Potency [1] | Potency [2] | Potency [3] | outcome [4] | Potency [5] | Potency [6] | Potency [7] | Potency [8] | Potency [9] | Potency [10] | Potency [11] | Potency [12] | Potency [18] | Potency [13] | outcome [14] | Potency [15] | Potency [16] | Potency [19] | Potency [17]

NC(=O)c1ccccc1
inactive: Potency [1] | Potency [2] | Potency [3] | outcome [4] | Potency [5] | Potency [6] | Potency [7] | Potency [8] | Potency [9] | Potency [10] | Potency [11] | Potency [12] | Potency [13] | outcome [14] | Potency [15] | Potency [16] | Potency [19] | Potency [17]

CCOC(OCC)OCC
inactive: Potency [1] | Potency [2] | Potency [3] | outcome [4] | Potency [5] | Potency [6] | Potency [7] | Potency [8] | Potency [9] | Potency [10] | Potency [11] | Potency [12] | Potency [13] | outcome [14] | Potency [15] | Potency [16] | Potency [17]

O=C(O)c1ccc2c(c1)nc(C(=O)NC1CCN(C3CC3)CC1)n2Cc1cc(-c2ccc(Cl)s2)on1
inactive: cytotoxicity [1] -4.38% [at 15.8 µM] | cytotoxicity increase [2] -6.61% [at 15.8 µM] | cytotoxicity increase [3] -5.24% [at 15.8 µM] | activity change, negative = cytotoxic [4] -5.36% [at 15.8 µM] | activity change, negative = cytotoxicity [5] 0.501% [at 15.8 µM] | activity change, negative = cytotoxicity [6] 8.44% [at 15.8 µM] | activity change [7] 0.74% [at 15.8 µM, stronger effect = higher value] | activity change, negative = cytotoxicity [8] -12.8% [at 15.8 µM] | cytotoxicity increase [9] 1.82% [at 15.8 µM] | activity change, negative = cytotoxicity [10] 3.2% [at 19 µM] | viability change, negative = cytotoxic [11] 1.29% [at 19 µM] | activity change, negative = inhibition [12] -4.46% [at 19 µM] | activity change, negative = inhibition [13] -4.76% [at 19 µM] | activity change, negative = cytotoxicity [14] 0.77% [at 19 µM] | viability change, negative = cytotoxic [15] 1.29% [at 19 µM] | viability change, negative = cytotoxic [16] 0.451% [at 19 µM] | activity change [19] -5.1% [at 18.9 µM, stronger effect = higher value] | activity change, negative = inhibition [17] -2.6% [at 19 µM]

O=C(O)c1cccc(C(=O)O)c1C(=O)O
inactive: Potency [1] | Potency [2] | Potency [3] | outcome [4] | Potency [5] | Potency [6] | Potency [7] | Potency [8] | Potency [9] | Potency [10] | Potency [11] | Potency [20] | Potency [12] | Potency [13] | Potency [15] | Potency [16] | Potency [19]

CC(=O)c1cccnc1
inactive: Potency [1] | Potency [2] | Potency [3] | outcome [4] | Potency [5] | Potency [6] | Potency [7] | Potency [8] | Potency [9] | Potency [10] | Potency [11] | Potency [12] | Potency [13] | outcome [14] | Potency [15] | Potency [16] | Potency [19]

CC(C)CCCCCOC(=O)CS
inactive: Potency [1] | Potency [2] | Potency [3] | outcome [4] | Potency [5] | Potency [6] | Potency [7] | Potency [8] | Potency [9] | Potency [10] | Potency [11] | Potency [12] | Potency [13] | outcome [14] | Potency [15] | Potency [16] | Potency [19] | Potency [17]
